High-throughput results from PubChem.
Sm TGR inh: qHTS Assay for the Inhibitors of Schistosoma Mansoni Peroxiredoxins. Schistosoma mansoni thioredoxin glutathione reductase (TGR), Q962Y6. purified TGR, DTNB reduction, TNB absorbance 405 nm. Potency, µM (titrated, usually from 114 µM), inactives show at the highest dose activity change, negative = inhibition, hits mostly inhibitors. hit rate 3% among 360,000. AID 485364, 2010; further: nearly all actives have a fitted effect of over 60% in size
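TGR 20 nM + NADPH 100 uM (dispensed conc.), cpd preinc 15 min RT; start with NADPH (500 uM addition) then DTNB (15 mM addition). Kinetic TNB absorbance, 405 nm filter. Four-parameter Hill fit across titration.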
RE007 growth inh: qHTS Assay for Inhibitors of the HIV-1 protein Vpr | S. pombe RE007 Vpr strain, BacTiter-Glo ATP luminescence, 24 h | hit rate 0.21% among 360,000 | AID 651644, 2012 | Potency, µM (titrated, usually from 92.2 µM), without a hit: at the highest dose activity change, negative = less growth, actives largely listed as inhibitors; active means well fitted falling curve with a large enough effect; inconclusive means small, poorly fitted or top-dose-only effect; inactive means no such curve, though single readings can be large or run the other way; further: nearly all actives have a fitted effect of over 50% in size
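Fission yeast RE007 carrying one integrated HIV-1 vpr copy, seeded at OD 0.01 in PMG+AL medium with 23 nL pinned compound. Grown 24 h at 30 degrees; viability read by BacTiter-Glo luminescence after 5 min.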
Tb PYK inh: qHTS of Trypanosoma Brucei Inhibitors. pyruvate kinase (Trypanosoma brucei), Q57TT1. TbPYK enzyme, Kinase-Glo Plus ATP luminescence, 45 min. Potency, µM (titrated, usually from 76.8 µM), for inactives: at the highest dose activity, negative = inhibition, actives largely listed as inhibitors. hit rate 0.12% among 410,000; further: nearly all actives have a fitted effect of over 50% in size
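ADP (130 uM final) triggers the TbPYK reaction after compound addition; incubation is 45 min at room temperature. Kinase-Glo Plus is then added and luminescence imaged. Normalized data are fitted to concentration-effect curves.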
AMA1-RON2 inh: qHTS for Inhibitors of AMA1-RON; Towards Development of Antimalarial Drug Lead: Primary Screen; Plasmodium falciparum AMA1 (3D7) - RON2 peptide interaction; AlphaScreen AMA1-biotinylated RON2 peptide binding; Potency, µM (top dose mostly 58.2 µM), for the others: at the highest dose activity change, negative = inhibition, actives largely listed as inhibitors; hit rate 0.2% among 360,000; AID 720542, 2013;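 further: 0% = vehicle wells and -100% = peptide control; nearly all actives have a fitted effect of over 45% in size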
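AMA1 (3D7) with his tag at 25 nM final met compounds first, then biotinylated RON2 peptide at 25 nM; detection used donor plus acceptor beads, 10 µg/mL apiece, read by AlphaScreen after 30 min at room temperature.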
LmPK inh: qHTS Assay for Inhibitors of Leishmania Mexicana Pyruvate Kinase (LmPK). Q27686. hit rate 0.37% among 290,000. purified LmPK, Kinase-Glo ATP luminescence, 1 h. Potency, µM (highest dose often 57.5 µM), for inactives: top-dose activity change, negative = inhibition, usual class: inhibitors
Target sequence (Q27686 whole entry, looked up): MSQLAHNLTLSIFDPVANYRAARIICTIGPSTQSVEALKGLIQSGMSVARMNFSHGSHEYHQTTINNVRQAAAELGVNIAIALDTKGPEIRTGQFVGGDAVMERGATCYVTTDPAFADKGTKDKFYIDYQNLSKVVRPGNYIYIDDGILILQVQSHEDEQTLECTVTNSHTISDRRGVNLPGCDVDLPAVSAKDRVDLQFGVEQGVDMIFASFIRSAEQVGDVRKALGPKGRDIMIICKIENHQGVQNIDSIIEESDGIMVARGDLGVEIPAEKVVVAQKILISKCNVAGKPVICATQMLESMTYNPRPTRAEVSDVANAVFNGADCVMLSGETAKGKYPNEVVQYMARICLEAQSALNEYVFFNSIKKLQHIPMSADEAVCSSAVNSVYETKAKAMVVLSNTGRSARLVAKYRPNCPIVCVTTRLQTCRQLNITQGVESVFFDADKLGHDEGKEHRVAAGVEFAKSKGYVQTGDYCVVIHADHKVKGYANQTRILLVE
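Purified LmPK (0.1 nM) with 0.5 mM PEP and 0.1 mM ADP in imidazole buffer pH 7.2 with MgCl2/KCl, 1 h at room temperature. ATP formed was read by luciferase luminescence and normalized to no-enzyme and uninhibited controls.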
Starred values were filed as active, the others as inactive; ? = inconclusive; / = no result given; [ ] = another dose, or the depositor's remark. Most compounds without a hit are left out; they make up all but 3.2% or so of the library. Unless noted, the call rests on the fitted dose curve; in most records, active means well fitted curve in the direction sought with a large enough effect; inconclusive means small, poorly fitted or top-dose-only effect, or another doubt; inactive means no such curve, though single readings can be large; an effect the other way counts as inactive or inconclusive. Unless noted, on the % scale 0 is the no-effect control and ±100 the full control effect; potency means the concentration at half of the fitted maximal effect.

SMILES	Sm TGR inh	RE007 growth inh	Tb PYK inh	AMA1-RON2 inh	LmPK inh
N#Cc1c(N2CCNCC2)nc(-c2ccco2)c2c1CCCC2	6.8%	3.1%	-3.6%	-1.0%	9.4%
CCOc1ccc(OC(=O)c2c(-c3ccccc3Cl)noc2C)cc1	12.3%	/	-10.8%	/	/
CCCCCCC(=O)N(O)C1CC(=O)N(c2ccc(Br)cc2)C1=O (centres undefined)	0.708µM*	?	-32.8%	5.1%	?
COc1cc(/C=N/NC(=O)CSc2cc(C)c(Br)cc2C)ccc1O	-9.2%	-1.7%	0.0%	55.9%	0.3%
Cc1ccc(S(=O)(=O)CCC(=O)c2ccc(F)cc2)cc1	-17.5%	-26.3%	-1.5%	5.3%	0.3%
CCN1CCN(C(=O)N[C@H](C(=O)N[C@@H]2C(=O)N3[C@@H](C(=O)O)C(C)(C)S[C@@H]23)c2ccccc2)C(=O)C1=O	/	/	8.1%	/	/
O=C1CSC(=S)N1/N=C/c1ccc(Cl)c([N+](=O)[O-])c1	22.4µM*	/	/	/	2.6%
NS(=O)(=O)c1ccc(CNC(=O)/C=C/c2cccc(Cl)c2)cc1	2.9%	6.5%	0.7%	5.3%	0.8%
O=C(CCC(=O)c1cccs1)NNC(=O)c1cccc(Cl)c1	-10.6%	-6.6%	0.7%	84.3%	/
CC[C@]1(O)C[C@H]2CN(CCC3=c4ccccc4=N[C]3[C@@](C(=O)OC)(c3cc4c(cc3OC)N(C)[C@H]3[C@@](O)(C(N)=O)[C@H](O)[C@]5(CC)C=CCN6CC[C@]43[C@@H]65)C2)C1	/	/	-6.6%	/	/
COc1cc(OC)c(OC)cc1CN1CCc2nc(N3CCN(c4ccccc4F)CC3)ncc2C1	-5.0%	/	-6.5%	/	/
O=C(Nc1ccccc1Cl)N1CCC2(CC1)Oc1ccccc1C(=O)N2Cc1ccc(F)cc1	0.5%	/	-6.7%	/	/
Cc1ccc(/C=C/C(=O)OCC(=O)NCCN2C(=O)CSC2=O)cc1	-0.4%	45.3%	7.0%	9.5%	0.9%
O=C1CSC(=S)N1/N=C/c1cc(Br)c(O)c(Br)c1	20µM*	4.7%	-21.2%	3.0%	-5.7%
CCNC1=C(Cl)C(=O)c2ccccc2C1=O	1.1%	15.8µM*	-3.8%	-20.6%	18.7%
Cc1ccc(C)c(NC(=O)C(Sc2nc3ccccc3c(=O)n2CC(C)C)c2ccccc2)c1 (centres undefined)	1.5%	0.5%	-0.9%	-12.3%	-1.2%
CC1(C)Cc2c(C#N)c(NCCN3CCOCC3)nc(-c3ccco3)c2CO1	35.5µM*	-6.6%	-6.0%	-5.3%	0.2%
COc1ccc(-n2sc3ccc(F)cc3c2=O)cc1	-7.3%	10µM*	?	-5.3%	/
c1ccc(C2Nc3cccc4cccc(c34)N2)cc1	8.91µM*	11.6%	-10.1%	-10.8%	-15.9%
Cc1ccc(C)n1-c1ccc2c(c1)COC2=O	11.2µM*	/	/	/	-5.4%
COc1ccc(CN2C(=O)NC(=O)/C(=C\c3cc(OC)c(OC)c(OC)c3)C2=O)cc1	12.6µM*	3.8%	-19.5%	3.1%	-9.6%
COc1cc(C(C(=O)NCC2CCCO2)N(C(=O)Cn2nnc3ccccc32)c2ccc(C(C)=O)cc2)ccc1O (centres undefined)	?	5.0%	2.5%	-7.2%	2.7%
Cc1nc(N2CCCC2)ncc1C(=O)N1CCN(c2ccccc2F)CC1	-1.1%	/	3.3%	/	/
CCC1CN(C(=O)N2CCC(C(=O)NCCc3ccc(C)cc3)CC2)c2ccccc2O1 (centres undefined)	-1.0%	/	-8.8%	/	/
CCc1c(C(C)S(=O)(=O)c2ccc(C)cc2)[nH]c(=O)n1-c1ccc(OC(F)(F)F)cc1 (centres undefined)	5.62µM*	17.0%	-9.6%	85.7%	6.7%
SMILES	Sm TGR inh	RE007 growth inh	Tb PYK inh	AMA1-RON2 inh	LmPK inh
CCC(C)NC(=O)Cn1ncc2c(C)n(Cc3ccc(F)cc3)c(C)c2c1=O (centres undefined)	-0.7%	/	-2.8%	/	/
C=CCNC(=O)c1ccc2c3n(nc2c1)-c1ccccc1CO3	9.5%	?	?	-2.8%	14.1µM*
O=C(O)c1ccccc1SCCS(=O)(=O)c1ccc(Cl)cc1Cl	44.7µM*	-14.3%	1.7%	-5.0%	3.1%
CC(C)(C)c1ccc(C(=O)N/C(=C\c2ccco2)C(=O)Nc2ccccc2C(=O)O)cc1	39.8µM*	-0.4%	?	0.0%	8.8%
O=C(c1cccs1)N(Cc1cccnc1)c1nc2ccc(F)cc2s1	3.4%	/	1.7%	/	/
CC(C)CN(CC(C)C)S(=O)(=O)c1ccc(C(=O)Nc2sc3c(c2C(N)=O)CCN(C(C)C)C3)cc1	5.6%	/	1.5%	/	/
CCC(c1ccc(O)c(O)c1)C(CC)c1ccc(O)c(O)c1 (centres undefined)	/	-17.1%	-25.6%	25.1µM*	/
O/N=C/c1cc(Br)ccc1OCc1ccccc1F	/	39.8µM*	0.0%	-2.8%	/
CCCN1C(=O)C2(c3ccccc31)c1c(oc3ccc(C)cc3c1=O)C(=O)N2CCOC (centres undefined)	6.7%	/	0.6%	/	/
CC1=N/C(=C/c2ccco2)C(=O)O1	28.2µM*	-2.0%	-6.2%	3.3%	9.5%[11.5 µM]
Cc1ccccc1-c1n[nH]c(=S)n1/N=C/C=C/c1ccco1	14.1µM*	4.2%	-24.4%	4.0%	-1.2%
COc1cc(N=Nc2cccc(S(N)(=O)=O)c2)c2ccccc2c1N	56.2µM*	-5.3%	-14.3%	-25.4%	?
CCN(CC)C(=O)OCCc1cc2ccccc2c(=O)o1	3.16µM*	4.0%	-3.8%	-1.3%	/
CN1c2cccc3cccc(c23)N(C)C1c1cccs1	-28.1%	-8.2%	-5.1%	-0.5%	3.5%
CN(CCC1CCOCC1)C(=O)CC1C(=O)NCCN1Cc1c(F)cccc1Cl (centres undefined)	44.7µM*	-14.9%	-13.9%	-11.9%	-4.8%
COc1ccc(N2C(=O)NC(=O)/C(=C\c3cn(C)c4ccccc34)C2=O)cc1	?	3.9%	0.6%	-12.3%	7.9%
CN(CCCC1CCCC1)C(=O)CC1C(=O)NCCN1Cc1cccc(F)c1F (centres undefined)	28.2µM*	-5.4%	1.8%	19.2%	-3.2%
CC(C)CC(=O)Nc1ccc(C(=O)OCc2cc(=O)n3nc(C(C)C)sc3n2)cc1	-3.8%	/	2.3%	/	/
CC1CC(CC(=O)Nc2nc(-c3ccccc3)cs2)C(=O)O1 (centres undefined)	10.3%	20.8%	-5.6%	-4.1%	-0.7%
CN(C)c1ccc(/C=C/C=C2/SC(=S)N(c3ccccc3)C2=O)cc1	-33.6%	-19.1%	?	2.51µM*	12.6µM*
